# Screens from PubChem.
# SDO1 yeast rescue – compounds rescuing growth of sdo1-depleted yeast, bone marrow failure model. z-score at 10 µM. S. cerevisiae sdo1-depleted JHY4D growth rescue, OD600 30 h; hits give high values; pdr5 snq2 efflux-pump mutant strain. actives 0.21% (n = 140,000);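 active means z-score above 3 at both the 24 hr and the 30 hr optical density reads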;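 further: z-score against mean and SD of all compound wells on the same plate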
# Measles CPE – protection of cells from measles virus; Measles virus-infected cells, CPE protection, absorbance; protection (pct of control), % at 4 µM; actives 1.5% (n = 140,000); in the data active means protection mostly above about 24%, no sharp cut-off; inactive means mostly below about 26%
# sEH inhibitor – blocks human soluble epoxide hydrolase activity. AID 707. actives 0.34% (n = 91,000). recombinant human sEH enzymatic activity assay. inhibition, % at 2 µM; in the data active means inhibition above about 80%
# Target sequence (P34913 whole entry, looked up): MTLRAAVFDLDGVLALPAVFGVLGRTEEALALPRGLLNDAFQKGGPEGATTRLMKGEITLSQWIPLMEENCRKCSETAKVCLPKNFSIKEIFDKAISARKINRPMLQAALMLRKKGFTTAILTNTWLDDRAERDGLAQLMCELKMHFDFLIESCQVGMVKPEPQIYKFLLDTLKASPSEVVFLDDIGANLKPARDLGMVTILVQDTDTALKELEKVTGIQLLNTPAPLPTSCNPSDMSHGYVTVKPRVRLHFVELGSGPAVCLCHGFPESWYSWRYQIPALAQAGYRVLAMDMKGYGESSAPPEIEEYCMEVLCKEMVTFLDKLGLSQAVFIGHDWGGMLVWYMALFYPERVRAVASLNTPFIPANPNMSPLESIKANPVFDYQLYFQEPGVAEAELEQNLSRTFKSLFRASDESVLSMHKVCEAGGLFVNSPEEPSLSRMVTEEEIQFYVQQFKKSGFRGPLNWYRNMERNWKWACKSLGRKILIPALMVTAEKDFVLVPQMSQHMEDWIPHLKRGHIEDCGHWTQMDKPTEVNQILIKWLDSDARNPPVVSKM
# MRP resist rev – MRP-mediated drug resistance reversal | H69AR cells + 2 uM doxorubicin, CellTiter-Glo, 72 h | differential viability (reversal), % at 10 µM | actives 0.04% (n = 85,000);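 active means viability drop by adding the cancer drug above about 55%, with treated viability meeting a 40% cutoff, limit read from the data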;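 further: viability without doxorubicin minus viability with 2 µM doxorubicin for each compound; larger differential means the compound sensitizes cells more to doxorubicin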
# MRP-1 activ – activates MRP-1 | actives 0.61% (n = 140,000) | H69AR cells + doxorubicin, viability rescue, CellTiter-Glo | viability increase, % at 10 µM;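 active means viability gain under doxorubicin at or above a set limit, the compound median plus 3 SD, cut at about 4.7% in these data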;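 further: MRP-1 overexpressing cells given doxorubicin 25 µM after compound pretreatment; 18-22 h compound pretreatment then 72 h with doxorubicin before readout; 0% = doxorubicin-only wells and 100% = vehicle-treated cells without doxorubicin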
# sEH act – activators of human soluble epoxide hydrolase. AID 717. activation, % at 2 µM. purified human sEH enzymatic activity, activator screen. P34913. actives 0.04% (n = 91,000); in the data active means activation above about 37%
# * = called active by the depositor; nt = no result given; [ ] = remark or other dose. A selection: hits, their analogues and other compounds. The true share with any hit is near 2.5%.
SMILES,SDO1 yeast rescue,Measles CPE,sEH inhibitor,MRP resist rev,MRP-1 activ,sEH act
N#CCCN1CCN(S(=O)(=O)c2ccc(S(=O)(=O)N3CCCCCC3)cc2)CC1,-0.46,10,nt,9,-2,nt
O=C(CCCCCN1C(=O)c2ccccc2C1=O)Nc1ccc2c(c1)OCCO2,0.03,2,46,11,-1,-47
CCc1nnc(NS(=O)(=O)c2ccc(NC(=S)NC(=O)/C=C/c3ccccc3)cc2)s1,0.51,63*,nt,nt,0,nt
O=C(OCCN(C1=NS(=O)(=O)c2ccccc21)c1ccccc1Cl)c1ccc(Cl)cc1,-0.74,5,2,-14,-2,-3
CCN(CC)c1ccc(/C=N/NC(=S)NCc2ccco2)cc1,-0.39,11,nt,nt,-2,nt
CSc1nnnn1-c1ccc(C)c(Cl)c1,-0.12,10,nt,nt,-2,nt
CCN(CCCNC(=O)C1CCN(S(=O)(=O)N2CCC3(CC2)OCCO3)CC1)c1ccccc1,1.5,4,90*,8,0,-90
COCCSc1ccccc1C(=O)N1CCN(Cc2ccc3c(c2)OCO3)CC1,0.42,51*,15,4,-3,-12
N#Cc1c(-c2ccccc2)nc(SCC(=O)Nc2ccccc2)[nH]c1=O,0.82,28,nt,nt,9.6*,nt
O=C(Nc1ccccc1F)c1ccc(-n2cncn2)nc1,1.5,7,7,nt,-2,-9
CC(C)[C@H](NC(=O)NC1CCCC1)C(=O)O,-0.07,7,-20,-3,-1,19
CCOC(=O)N1CCN(C(=O)CSc2nc3c(c(=O)n2-c2ccccc2OC)SCC3)CC1,0.76,21,8,57*,-4,-9
CSc1ncccc1C(=O)Nc1nc2ccc(Oc3ccccc3)cc2s1,-1.2,18,nt,nt,4.8*,nt
O=C(c1ccc(F)cc1)N1CCN(c2cc(=O)[nH]nc2-c2ccccc2)CC1,0.84,39*,12,nt,-2,-9
CCOC(=O)C1CCCN(S(=O)(=O)c2cccs2)C1 (stereo not given),0.96,29*,1,0,0,3
CC(=O)C1=NN(c2ccccc2)C2(S1)S/C(=C\c1ccccc1)C(=O)N2c1ccccc1 (stereo not given),0.82,34*,0,nt,1,2
Cc1cccc(OCC(=O)N/N=C\c2cc3c(cc2[N+](=O)[O-])OCO3)c1C,-1.5,10,74,12,0,-73
O=C(CCN1C(=O)C2C3C=CC(C3)C2C1=O)Nc1c(F)cccc1F (stereo not given),0.38,3,nt,7,-2,nt
O=C(N/N=C/c1cccc([N+](=O)[O-])c1)C1CC(=O)N(c2ccc(Cl)cc2)C1 (stereo not given),-1.2,72*,9,nt,0,-6
O=C(c1ccc(Br)o1)N1CCN(C/C=C/c2ccccc2)CC1,0.33,119*,14,0,-1,-11
CC[n+]1c(-c2ccc(C)cc2)csc1Nc1c(C)n(C)n(-c2ccccc2)c1=O,0.06,30*,nt,nt,-2,nt
Cc1nc(=O)c(-c2ccccc2)c(C)n1-c1ccc(O)cc1,0.78,13,5,3,5.3*,-5
COc1ccc(NC(=O)N2CCC(c3nc(-c4cccs4)no3)CC2)cc1,-1.3,5,90*,3,0,-90
Cc1ccc(NC(=O)C2(c3cccs3)CCOCC2)cc1C,0.12,3,nt,nt,-1,nt
CC(=O)Nc1ccc(-n2c(C)nc(=O)c(-c3ccccc3)c2C)cc1,0.43,10,14,-8,11*,-14
SMILES,SDO1 yeast rescue,Measles CPE,sEH inhibitor,MRP resist rev,MRP-1 activ,sEH act
CCCCNC(=O)[C@H](Cc1c[nH]c2ccccc12)NC(=O)c1ccccc1Cl,0.21,2,nt,nt,-2,nt
Cc1cc(NC(=O)c2ccc(Cl)cc2)no1,0.59,6,-1,-3,0,1
CNc1cc(C)nc(-n2nc(C)cc2C)n1,0.13,5,1,-9,1,0
CC(=O)N1CCCc2cc(S(=O)(=O)N3CCc4ccccc4C3)ccc21,-0.67,6,nt,12,-3,nt
CCOC(=O)C(NC(=O)CC)(Nc1ccccc1)C(F)(F)F (stereo not given),0.86,24*,nt,nt,-2,nt
OCc1nn2c(c1Br)NC(c1ccccc1)CC2C(F)(F)F (stereo not given),-0.43,5,-7,12,-4,10
Cc1ccccc1NC(=O)c1ccc(CSc2ncccn2)cc1,-0.24,45*,-17,nt,3,15
O=C(c1cccc(C(=O)N2CCN(c3ccccc3F)CC2)c1)N1CCN(c2ccccc2F)CC1,1.4,5,nt,-2,0,nt
CCCCOC(=O)Nc1ccc(S(=O)(=O)Nc2ccc([N+](=O)[O-])cc2)cc1,-0.08,12,nt,nt,4.7*,nt
Cc1cnn(-c2cc(Oc3ccccc3)ncn2)c1,-0.82,13,-14,4,4.8*,14
CCCCn1c(SCc2nc3ccccc3s2)nc2cc(S(N)(=O)=O)ccc21,0.74,40*,-4,-17,-5,3
COC(=O)c1ccc(Cn2nc(C)c(Br)c2C)cc1,-0.23,37,5,10,-1,-6
COc1cc(NC(=S)NCCCN2CCOCC2)cc(OC)c1,1.6,28,nt,nt,-1,nt
COc1cccc(-c2cc(C(=O)NCCN3CCOCC3)no2)c1,-0.65,15,-1,4,0,1
COc1ccc(-c2csc3[nH]c(=S)n(-c4ccccc4)c(=O)c23)cc1OC,0.61,13,nt,nt,-2,nt
COc1cc(NC(=O)CSc2nc3c(C)ccc(C)c3cc2C)c(C(=O)O)cc1OC,0.51,4,nt,nt,-1,nt
COc1cc(/C=N/NC(=O)CN2CCCCC2)ccc1OCc1ccccc1,-0.04,34*,nt,nt,-2,nt
COc1ccc(NC(=O)/C=C/c2cc(Br)ccc2OC)cc1,-0.76,23*,8,nt,-3,-5
Cc1cc2nc(-c3ccc(SCC(=O)N4CCc5ccccc54)nc3)[nH]c2cc1C,-1.8,-1,85*,nt,-7,-84
Cn1nc(C(F)(F)F)c2cc(NC(=O)OCc3ccc(C(C)(C)C)cc3)sc21,-0.47,5,-14,22,7.1*,13
Cc1nn2c3ccccc3n(CCN3CCCCC3)c2nc1=O,0.4,9,8,-9,-3,-4
CCC(Sc1nc(C)cc(=O)[nH]1)C(=O)Nc1nc(-c2ccccc2)cs1 (stereo not given),0.36,14,-1,3,-1,3
O=C(O)COc1ccc2occ(C(=O)c3ccccc3)c2c1,0.12,11,-3,-4,1,1
C/C(CC(=O)Nc1cccnc1)=N\NC(=O)C(=O)Nc1cccc(C)c1,1.1,8,nt,nt,-2,nt
COc1ccc(CCNC(=O)C2CC2)cc1OC,0.11,46*,2,0,1,-4
SMILES,SDO1 yeast rescue,Measles CPE,sEH inhibitor,MRP resist rev,MRP-1 activ,sEH act
O=C1OC(c2ccc(O)cc2)(c2ccc(O)cc2)c2ccccc21,0.39,19,nt,6,-3,nt
CCOc1ccc(-c2nc(C#N)c(N3CCN(C)CC3)o2)cc1,0.58,7,-12,12,1,15
Nc1c2c(nc3sc4c(c13)CCCCC4)CCCCC2,0.09,49*,nt,nt,-2,nt
O=C1c2ccsc2SCCN1Cc1c(Cl)cccc1Cl,-1.4,13,-13,9,7.0*,11
CCOC(=O)N1CCC(N2C(=O)c3ccccc3C2Nc2ccccc2)CC1 (stereo not given),0.83,4,8,1,-3,-10
Cn1c(-c2ccccc2)c[n+]2c1-c1ccccc1C2,1,24,nt,nt,1,nt
COc1ccccc1CNC(=O)c1c(N)n(CCCN2CCOCC2)c2nc3ccccc3nc12,-2.8,3,-108,nt,-2,117*
